Assay outcomes from PubChem BioAssay.
Hits are enriched below; roughly 4% of the tested compounds scored in any of these assays.
EBV LMP1 NFkB: inhibitors of Epstein-Barr LMP1-induced NF-kappaB reporter; LMP1-induced NF-kappaB luciferase reporter cells, luminescence; inhibition, % at 12.5 µM; 350,000 compounds, 0.69% hits; AID 504558; in the data active = inhibition above about 41%; inconclusive = no clear call, values can overlap the other calls;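 also: 0% = neutral control wells and 100% = reference inhibitor control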
TRPM1 prom inh: inhibitors of MITF-driven TRPM1 promoter in melanoma cells; 330,000 compounds, 0.83% hits; SK-MEL-5 TRPM1 promoter luciferase, 24 h; inhibition, % at 12.5 µM; AID 488899;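 active = mean inhibition across replicates of 60% or more, whatever share of single replicates reaches that level; inconclusive = some that reach 60%, reason not given; inactive = mean inhibition across replicates below 60%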
Wnt bcat act: activators of Wnt/beta-catenin signaling; AID 743398; activation, % at 9.35 µM; 300,000 compounds, 1.2% hits; Wnt/beta-catenin reporter cell assay, activator, plate reader; in the data active = activation above about 30%, passing the limit was not always enough; inconclusive = no clear call, values can overlap the other calls;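 also: 0% = neutral control wells and 100% = positive control wells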
esBAF inh: inhibitors of esBAF chromatin remodeling in mouse ES cells; Bmi1-luciferase knock-in reporter, 24 h; 100% = twice the neutral-well signal; reporter increase, % at 12.5 µM; 350,000 compounds, 2% hits; in the data active = activation above about 40%; inconclusive = no clear call, values can overlap the other calls;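 also: 0% = median of the plate's neutral control wells and 100% = double that signal; a rise in the Bmi1 reporter signal indicates esBAF inhibition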
MITF TRPM1 HTS: MITF TRPM1 promoter activation in melanoma cells | 300,000 compounds, 0.75% hits | activation, % at 12.5 µM | AID 588334 | SK-MEL-5 TRPM1-promoter luciferase, 24 h; % of positive control, neutral wells = 0;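 active = mean activation of at least 80% with every replicate also reaching 80%; inconclusive = mean reaches 80% but some replicate falls short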;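 also: 0% = neutral control wells and 100% = parthenolide positive control wells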
Statin myotox sup: protects C2C12 myotubes from simvastatin toxicity; ATP luminescence, 48 h; scaled: DMSO 0, geranylgeraniol control 100; rescue of ATP level, % at 7.49 µM; 330,000 compounds, 0.78% hits; AID 602340;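 active = mean ATP rescue above about 67%, or every replicate alone reaching that limit, limit read from the data, passing the limit was not always enough; inconclusive = no clear call, values can overlap the other calls; inactive = mean under the limit and some replicate under it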;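 also: myotubes were challenged with 10 µM simvastatin during compound exposure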
Active calls of the source: *; ? = inconclusive; / = no result shown.

SMILES	EBV LMP1 NFkB	TRPM1 prom inh	Wnt bcat act	esBAF inh	MITF TRPM1 HTS	Statin myotox sup
Cc1ccc(SCCNC(=S)Nc2ccc(C)c(C)c2)cc1	-9.3	4.5	/	0.0	/	-7.8
Cc1ccc(S(=O)(=O)N(C)C)cc1NC(=O)CCc1ccccc1	-3.7	-16.1	48.2*	/	-2.5	/
Cc1nnc2sc(-c3ccc(N(C)C)cc3)nn2c1=O	-14.8	-101.4	24.4	-11.4	108.7*	-1.7
NC(=O)C1=CC2C3C=CC2(O)C(=O)OC3O1 (stereo not given)	-38.3	71.2*	-2.4	/	-71.5	/
c1ccc(CSc2ccc(-c3ccco3)nn2)cc1	-5.4	-45.4	51.5*	/	43.6	/
Cc1cc(C(=O)NN)c(Cl)cc1Cl	-8.0	-5.0	1.5	2.9	3.3	4.0
O=C(C[C@H]1C(=O)N(c2ccc(Br)cc2)C[C@@H]1Cc1ccccc1)Nc1ccccc1	2.4	/	-0.3	-3.7	/	19.2
C[C@@H]1CCCCO[C@@H](CN(C)Cc2ccc(C(F)(F)F)cc2)[C@H](C)CN([C@@H](C)CO)C(=O)c2cc(NS(=O)(=O)c3cccs3)ccc2O1	/	/	/	8.8	/	72.3*
Cn1cc(S(=O)(=O)N2CCOCC2)cc1C(=O)NCCc1ccccc1	-1.6	-8.1	/	2.8	6.9	3.5
CC(C)c1ccc(NC(=O)Nc2cnccn2)cc1	-14.4	-79.6	14.0	13.8	?	-46.1
C=CCNc1nc(C(=O)OC(C)C(=O)c2ccc(C)cc2)cs1 (stereo not given)	1.8	-35.9	22.0	56.8*	28.6	-4.0
CC1CCC/C=C/C(=O)c2c(O)cc(O)cc2CC(=O)O1 (stereo not given)	-18.7	91.6*	-3.0	-6.2	-90.6	-15.5
Cc1ccccc1OCC(=O)Nc1cccc(N(C)S(C)(=O)=O)c1	-13.4	-18.9	-1.5	13.1	24.0	1.9
COCC(=O)N1CCCC(C(=O)c2ccc(Oc3ccccc3)cc2)C1 (stereo not given)	2.7	-5.9	-0.1	/	7.1	/
C[C@H]1CN([C@@H](C)CO)C(=O)c2cc(-c3ccc(F)cc3)cnc2O[C@H]1CN(C)C(=O)Cc1ccccn1	/	/	/	6.4	/	1.3
Cc1cc(C)nc(N/C(=N\S(=O)(=O)Cc2ccccc2)Nc2ccccc2Br)n1	54.6*	-5.3	-6.5	/	1.0	/
CCc1ccc(CN(C)C(=O)CCc2nnc(CCc3ccccc3OC)o2)nc1	-0.5	0.1	-1.5	-0.6	2.7	7.9
COCCCn1c(=O)/c(=C/c2ccccc2OC(F)F)s/c1=C(\C#N)C(=O)NCCOC	1.3	-4.8	0.3	/	2.6	/
COc1ccc(N=C2SC(CC(=O)Nc3ccccc3)C(=O)N2Cc2ccco2)cc1 (stereo not given)	-1.7	5.2	44.1*	-5.4	-5.8	-2.4
CCCc1ccc(-c2ccc(F)c(N)c2)nc1	69.3*	41.0	/	-59.7	-33.4	15.4
CC(=O)Oc1ccc2occ(-c3ccccc3)c2c1	-1.4	-35.4	5.7	46.6*	36.4	10.9
CC(=O)c1cc2c(cc1NC(=O)c1ccc(-n3nc(C)cc3C)cc1)OCO2	11.8	11.4	-5.6	4.4	-13.6	-12.5
COc1cc(NC(=O)c2ccccc2)cc(OC)c1	5.6	-27.5	20.2	64.9*	23.3	-1.3
CC(C)c1ccc(N2CCN(C(=O)c3ccccc3NC(=O)/C=C\C(=O)O)CC2)cc1	3.5	-4.8	-2.2	-6.0	7.0	/
Cc1ccc(NC(=O)CSc2nc3ccccc3c(=O)n2CCCN2CCCCC2)cc1C	34.4	69.6*	19.9	-3.0	/	-38.3
SMILES	EBV LMP1 NFkB	TRPM1 prom inh	Wnt bcat act	esBAF inh	MITF TRPM1 HTS	Statin myotox sup
O=C(CSc1ccc(F)cc1)Nc1ccc(C2SCCS2)cc1	-36.7	-97.6	9.1	45.4*	/	-5.6
Cn1c(CNc2nc(-c3ccccc3)cs2)nnc1SCC(=O)N1CCc2ccccc21	13.1	7.2	-2.6	-3.7	-4.7	33.4
CCNc1nc(N)nc(Oc2ccc(C(=O)OC)cc2)n1	-2.5	-81.1	17.6	?	87.1*	/
CCCCN(CCCC)CCNC(=O)c1cn(C)c2ccc(S(=O)(=O)N(C)C3CCCCC3)cc2c1=O	-4.6	-11.6	0.8	-1.1	17.1	-7.7
COc1ccc(-c2cc3ccc(F)cc3cn2)cc1	-36.0	-51.7	?	-5.9	54.6	4.8
COc1ccc(-c2nn(-c3ccccc3F)cc2CNCCn2nc(C)cc2C)cc1	15.6	-0.5	/	/	2.4	/
CCc1noc(C)c1C(=O)Nc1nc(-c2cccs2)cs1	-15.1	-23.6	12.5	/	24.1	10.8
C[C@H](CO)N1C[C@H](C)[C@H](CN(C)C(=O)Nc2ccccc2)OCCCC[C@H](C)Oc2ccc(NC(=O)Nc3ccc4c(c3)OCO4)cc2C1=O	/	/	/	49.3*	/	-2.7
CCc1nc(N)c(C#N)c(-c2ccc(O)c(OC)c2)c1C	-2.9	7.6	0.9	/	-5.9	/
Cc1ccc(C(=O)CSc2nnc(C3CC3)n2C2CC2)s1	-14.1	/	25.1	46.1*	/	1.4
COc1ccc2cc(C(N)=O)/c(=N\NC(=O)c3ccccc3)oc2c1	45.8*	34.1	6.3	-82.6	-34.4	-22.8
Cc1cc(Cl)c2oc(C(=O)N3CCN(c4cnccn4)CC3)c(C)c2c1	-25.0	/	16.8	/	/	/
COc1cc(C)ccc1OCc1cc(C(=O)NCCN2CCOCC2)no1	-23.5	-106.5	26.0	63.2*	107.0*	4.2
COc1ccc(-c2nc(-c3cccnc3)no2)cc1	-18.6	-52.0	53.4*	/	/	/
CSc1nc(N)nc2c1ncn2Cc1ccccc1	2.7	-1.1	-2.6	/	1.1	30.0
CN(CC(=O)NCc1ccco1)CC(=O)Nc1ccc(F)c(F)c1F	-7.4	-0.3	-3.3	/	1.2	109.0*
CN(C(=O)C=Cc1ccccc1)c1ccccc1	2.5	-15.1	-2.2	32.8	13.4	11.6
Cc1ccc(NC(=O)c2ccccc2F)nc1	0.7	-5.6	/	25.2	/	-2.8
Cc1cccc(/N=C/c2c(O)[nH]c3ccccc23)n1	-67.0	-68.8	/	74.0*	66.5	7.6
Cc1nnc(NC(=O)c2ccc(-c3cccc(C(F)(F)F)c3)o2)s1	2.3	-18.1	/	/	20.5	/
CCOC(=O)Cn1cnc2c(sc3nc(C)cc(C)c32)c1=O	-3.5	-47.7	37.6*	34.8	/	7.0
O=C1c2ccccc2C(=O)N1CCCCSc1nnnn1-c1ccccc1	1.4	13.0	/	-8.9	-6.4	12.9
CCN(CC(=O)Nc1sc2c(c1C#N)CCC(C)C2)Cc1nc2ccccc2c(=O)[nH]1 (stereo not given)	-6.5	7.4	-1.5	/	-4.0	/
O=C(N/N=C/c1sc2ccccc2c1O)c1ccccc1	21.5	27.9	/	/	-26.8	/
CC(C)C(NC(=O)C1CCCCC1)C(=O)Nc1ccc2c(c1)OCCO2 (stereo not given)	3.0	5.3	11.6	-19.0	/	13.5
O=C(CSc1nc2ccccc2c(=O)n1CC1CCCO1)Nc1ccccc1Cl (stereo not given)	-5.9	6.0	-2.8	-4.5	-2.5	79.2*
O=[N+]([O-])c1ccc(O)c(/C=N/Nc2ccccn2)c1	46.7*	64.7*	-7.9	/	-64.8	/
COc1ccc(C2=CSC3=NNC4(CCCCC4)NN23)cc1	-15.8	-19.0	6.7	/	18.9	/
